# Inconclusive results are not listed. Entries that show only a call come without a potency. Values without a mark were called inactive. Active and inactive are the calls of the source. Calls come from the whole dose curve; as a rule, active = well fitted inhibition curve with a large enough effect; inconclusive = small, poorly fitted or top-dose-only effect; inactive = no such curve, though single readings can be large or run the other way.
# Experiments:
# [1] = test system: Zika virus NS2B-NS3 protease (unlinked complex); assay: Primary screen GU Rhodamine qHTS for Zika virus inhibitors: Unlinked NS2B-NS3 protease assay (AID 1347159); note: nearly all actives have a fitted effect of over 60% in size
# How it was run: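 Enzyme 25 nM in Tris-HCl pH 8.0 + 0.01% Tween 20; compounds up to 114 microM, 15 min RT dark; + Rhod110 substrate 1.5 microM; read t0 and 15 min; delta fluorescence → % inhibition → 4-parameter Hill fit.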
# [2] = test system: Zika virus NS2B-NS3 protease (linked construct); assay: Primary screen NINDS Rhodamine qHTS for Zika virus inhibitors (AID 1347160); note: nearly all actives have a fitted effect of over 55% in size
# How it was run: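 Enzyme (25 nM, linked NS2B-NS3) was preincubated 15 min with compound in 10 mM Tris-HCl pH 8.0, 0.01% Tween 20. Rhodamine110 substrate (1.5 microM) was then added and fluorescence read at start and after 15 min.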
Compound,Potency [1],Potency [2],"activity change, negative = inhibition [1]","activity change, negative = inhibition [2]"
CC(C)=CCC[C@](C)(O[C@@H]1O[C@H](CO)[C@@H](O)[C@H](O)[C@H]1O)[C@H]1CC[C@]2(C)[C@@H]1[C@H](O)CC1[C@@]3(C)CC[C@H](O)C(C)(C)C3[C@@H](O[C@@H]3O[C@H](CO)[C@@H](O)[C@H](O)[C@H]3O)C[C@]12C (stereo partly specified),inactive,inactive,–,–
CC(O)/C=C/C1C(C)C(O[C@@H]2O[C@H](CO)[C@@H](O)[C@H](O)[C@H]2O)C(O)CC1(C)C (stereo partly specified),inactive,inactive,–,–
CC(=O)N[C@@H](CCCCN)C(=O)N(C)[C@@H](CC(C)C)C(=O)N[C@H](C(=O)N(C)[C@@H](Cc1ccccc1)C(=O)N[C@H](Cc1ccccc1)C(N)=O)C(C)C,–,–,0% [at 11.5 µM],25% [at 4.91 µM]
CCC1=CC2CN(C1)Cc1c([nH]c3ccccc13)[C@@](C(=O)OC)(c1cc3c(cc1OC)N(C)[C@H]1[C@@](O)(C(=O)OC)[C@H](OC(C)=O)[C@]4(CC)C=CCN5CC[C@]31[C@@H]54)C2 (stereo partly specified),inactive,inactive,–,–
OC[C@H]1O[C@@H](OCCc2ccc(O)cc2)[C@H](O[C@@H]2OC[C@](O)(CO)[C@H]2O)[C@@H](O)[C@@H]1O,inactive,inactive,–,–
C=C1CC2C(C)(CCC(=O)O)C(C(C)(C)O)CCC2(C)C2C(=O)OC(C)(C(=O)OC)C(=O)C12C (stereo unspecified),inactive,inactive,–,–
CC(C)c1nc(-c2ccc(NC(=O)Nc3cccc(C(F)(F)F)c3)c3ccccc23)c2c(N)nccn12,inactive,inactive,–,–
CC1CCC2C(C)(C)[C@@H](O)CC[C@]2(C)C12Cc1c(O)cc3c(c1O2)CN(C(CCC(=O)O)C(=O)O)C3=O (stereo partly specified),inactive,inactive,–,–
